The supplement of paper PMC12067093, “Discovery and optimisation of a covalent ligand for TRIM25 and its application to targeted protein ubiquitination” (Chemical Science, 2025)
About 21,000 targets were measured; listed, in parts, are those with the largest changes and a random draw of the rest.

Compound: Cc1cc(ccc1-c1ccccc1)C(=O)N1CCCN(CC1)C(=O)CCl [compound 10]
Assay: probe-labelled cysteine peptide fold change vs DMSO (competition) (log2 fold change); higher = less target engagement (more negative = stronger competition)
Conditions: THP-1, incubation time: 4 h
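Further: competitive profiling in live THP-1 cells: cysteine peptides tagged with an iodoacetamide desthiobiotin (IA-DTB) probe, intensity after compound treatment relative to DMSO-treated cells.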

## SMCHD1_A6NHR9_444_YHPFLYDRETYPDDPCFPSK (UniProt A6NHR9)
Sequence of UniProt A6NHR9 (A6NHR9 whole entry, looked up): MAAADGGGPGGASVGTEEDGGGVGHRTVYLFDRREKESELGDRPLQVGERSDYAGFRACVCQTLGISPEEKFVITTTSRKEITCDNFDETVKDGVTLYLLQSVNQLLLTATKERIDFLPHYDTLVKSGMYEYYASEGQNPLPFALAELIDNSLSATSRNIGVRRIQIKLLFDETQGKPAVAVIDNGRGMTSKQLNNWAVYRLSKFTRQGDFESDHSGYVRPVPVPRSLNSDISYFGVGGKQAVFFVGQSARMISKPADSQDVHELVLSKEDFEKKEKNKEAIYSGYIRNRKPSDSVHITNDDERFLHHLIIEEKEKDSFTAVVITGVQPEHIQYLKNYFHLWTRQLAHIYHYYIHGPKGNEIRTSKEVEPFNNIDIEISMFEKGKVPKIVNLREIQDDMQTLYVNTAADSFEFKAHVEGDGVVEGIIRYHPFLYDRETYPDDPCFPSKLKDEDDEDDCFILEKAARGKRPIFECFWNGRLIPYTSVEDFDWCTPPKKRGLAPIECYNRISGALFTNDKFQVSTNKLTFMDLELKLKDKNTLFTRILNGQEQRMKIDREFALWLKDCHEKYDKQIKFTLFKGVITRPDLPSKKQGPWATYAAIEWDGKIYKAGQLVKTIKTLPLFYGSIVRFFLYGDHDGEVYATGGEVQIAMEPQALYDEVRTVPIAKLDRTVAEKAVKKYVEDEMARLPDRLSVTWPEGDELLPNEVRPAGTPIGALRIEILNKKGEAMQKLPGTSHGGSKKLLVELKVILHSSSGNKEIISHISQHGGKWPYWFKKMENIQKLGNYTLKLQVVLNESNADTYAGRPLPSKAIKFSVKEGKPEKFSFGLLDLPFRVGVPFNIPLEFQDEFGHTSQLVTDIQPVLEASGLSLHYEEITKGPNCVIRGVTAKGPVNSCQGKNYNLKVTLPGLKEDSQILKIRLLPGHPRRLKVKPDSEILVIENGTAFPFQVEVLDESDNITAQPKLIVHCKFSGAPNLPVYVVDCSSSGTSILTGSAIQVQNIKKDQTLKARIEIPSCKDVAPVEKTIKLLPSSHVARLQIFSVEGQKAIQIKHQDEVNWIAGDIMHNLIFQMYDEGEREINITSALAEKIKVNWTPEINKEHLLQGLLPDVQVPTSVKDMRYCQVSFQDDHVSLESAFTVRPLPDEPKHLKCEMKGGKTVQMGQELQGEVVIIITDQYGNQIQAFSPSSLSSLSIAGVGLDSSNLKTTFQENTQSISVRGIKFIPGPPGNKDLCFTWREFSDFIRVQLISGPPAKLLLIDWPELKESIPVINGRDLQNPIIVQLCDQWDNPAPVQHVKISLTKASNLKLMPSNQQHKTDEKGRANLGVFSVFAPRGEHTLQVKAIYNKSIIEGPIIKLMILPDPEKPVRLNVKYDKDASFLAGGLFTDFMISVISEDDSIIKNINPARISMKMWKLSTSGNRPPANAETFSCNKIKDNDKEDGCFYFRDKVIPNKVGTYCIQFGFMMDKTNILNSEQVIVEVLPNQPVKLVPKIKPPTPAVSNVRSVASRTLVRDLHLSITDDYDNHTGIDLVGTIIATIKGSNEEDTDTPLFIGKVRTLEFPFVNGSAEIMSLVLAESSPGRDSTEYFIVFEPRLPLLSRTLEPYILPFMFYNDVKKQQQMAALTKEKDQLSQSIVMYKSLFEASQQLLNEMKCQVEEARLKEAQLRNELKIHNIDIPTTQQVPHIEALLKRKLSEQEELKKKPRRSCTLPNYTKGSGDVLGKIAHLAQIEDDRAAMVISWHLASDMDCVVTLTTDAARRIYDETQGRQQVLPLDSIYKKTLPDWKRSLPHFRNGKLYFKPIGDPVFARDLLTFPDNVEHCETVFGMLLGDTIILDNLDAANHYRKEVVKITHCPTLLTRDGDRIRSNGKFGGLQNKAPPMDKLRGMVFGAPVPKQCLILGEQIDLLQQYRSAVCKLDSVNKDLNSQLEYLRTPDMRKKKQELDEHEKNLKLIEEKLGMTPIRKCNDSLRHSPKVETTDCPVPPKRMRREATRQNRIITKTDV
10 µM
  probe-labelled cysteine peptide fold change: -0.159
50 µM
  probe-labelled cysteine peptide fold change: -0.206

## SCCPDH_Q8NBX0_238_WPISYCR (UniProt Q8NBX0)
Sequence of UniProt Q8NBX0 (Q8NBX0 whole entry, looked up): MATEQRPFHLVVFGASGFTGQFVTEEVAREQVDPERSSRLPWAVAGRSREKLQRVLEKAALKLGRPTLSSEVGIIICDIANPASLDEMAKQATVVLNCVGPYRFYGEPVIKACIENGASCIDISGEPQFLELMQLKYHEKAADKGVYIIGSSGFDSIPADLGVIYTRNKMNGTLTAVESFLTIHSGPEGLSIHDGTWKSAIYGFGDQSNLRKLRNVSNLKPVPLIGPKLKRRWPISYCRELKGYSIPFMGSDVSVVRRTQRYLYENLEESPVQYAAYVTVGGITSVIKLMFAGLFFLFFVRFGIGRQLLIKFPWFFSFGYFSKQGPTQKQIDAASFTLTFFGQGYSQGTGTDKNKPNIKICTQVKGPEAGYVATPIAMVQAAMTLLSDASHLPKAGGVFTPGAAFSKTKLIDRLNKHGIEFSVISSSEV
10 µM
  probe-labelled cysteine peptide fold change: -0.242
50 µM
  probe-labelled cysteine peptide fold change: -1.65

## SMNDC1_O75940_214_VGVGTCGIADKPMTQYQDTSK (UniProt O75940)
Sequence of UniProt O75940 (O75940 whole entry): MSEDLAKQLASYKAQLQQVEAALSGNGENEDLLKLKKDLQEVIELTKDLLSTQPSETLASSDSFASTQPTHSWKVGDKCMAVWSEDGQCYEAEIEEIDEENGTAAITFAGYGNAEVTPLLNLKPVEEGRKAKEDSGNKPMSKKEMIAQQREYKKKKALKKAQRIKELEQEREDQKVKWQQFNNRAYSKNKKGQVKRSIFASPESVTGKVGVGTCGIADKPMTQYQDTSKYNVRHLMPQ
10 µM
  probe-labelled cysteine peptide fold change: 0.155
50 µM
  probe-labelled cysteine peptide fold change: -0.732

## RPS6_P62753_83_GHSCYRPR (UniProt P62753)
10 µM
  probe-labelled cysteine peptide fold change: -0.077
50 µM
  probe-labelled cysteine peptide fold change: 0.137

## RPL11_P62913_21+25_KLCLNICVGESGDR (UniProt P62913)
10 µM
  probe-labelled cysteine peptide fold change: -0.0801
50 µM
  probe-labelled cysteine peptide fold change: -0.334

## RPLP0_P05388_27_CFIVGADNVGSK (UniProt P05388)
10 µM
  probe-labelled cysteine peptide fold change: 0.0238
50 µM
  probe-labelled cysteine peptide fold change: 0.0907

## SLX4_Q8IY92_318_CLDEAEK (UniProt Q8IY92)
10 µM
  probe-labelled cysteine peptide fold change: -0.0818
50 µM
  probe-labelled cysteine peptide fold change: 0.0245

## SNRNP70_P08621_39_HHNQPYCGIAPYIR (UniProt P08621)
Sequence of UniProt P08621 (P08621 whole entry): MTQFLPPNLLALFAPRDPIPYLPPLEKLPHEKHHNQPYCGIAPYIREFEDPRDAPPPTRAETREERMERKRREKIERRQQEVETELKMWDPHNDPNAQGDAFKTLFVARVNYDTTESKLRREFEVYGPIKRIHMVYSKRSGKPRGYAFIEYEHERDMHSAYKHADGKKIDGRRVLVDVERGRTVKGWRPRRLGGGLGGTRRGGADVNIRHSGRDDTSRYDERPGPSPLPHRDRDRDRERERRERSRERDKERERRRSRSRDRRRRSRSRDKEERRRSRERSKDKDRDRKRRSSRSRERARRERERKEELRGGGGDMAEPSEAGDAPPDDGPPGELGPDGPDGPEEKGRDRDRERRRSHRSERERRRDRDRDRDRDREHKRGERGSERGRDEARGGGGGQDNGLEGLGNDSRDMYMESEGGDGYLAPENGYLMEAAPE
10 µM
  probe-labelled cysteine peptide fold change: -0.0761
50 µM
  probe-labelled cysteine peptide fold change: -0.168

## SMC3_Q9UQE7_1134_CDPAPFYLFDEIDQALDAQHR (UniProt Q9UQE7)
Sequence of UniProt Q9UQE7 (Q9UQE7 whole entry, looked up): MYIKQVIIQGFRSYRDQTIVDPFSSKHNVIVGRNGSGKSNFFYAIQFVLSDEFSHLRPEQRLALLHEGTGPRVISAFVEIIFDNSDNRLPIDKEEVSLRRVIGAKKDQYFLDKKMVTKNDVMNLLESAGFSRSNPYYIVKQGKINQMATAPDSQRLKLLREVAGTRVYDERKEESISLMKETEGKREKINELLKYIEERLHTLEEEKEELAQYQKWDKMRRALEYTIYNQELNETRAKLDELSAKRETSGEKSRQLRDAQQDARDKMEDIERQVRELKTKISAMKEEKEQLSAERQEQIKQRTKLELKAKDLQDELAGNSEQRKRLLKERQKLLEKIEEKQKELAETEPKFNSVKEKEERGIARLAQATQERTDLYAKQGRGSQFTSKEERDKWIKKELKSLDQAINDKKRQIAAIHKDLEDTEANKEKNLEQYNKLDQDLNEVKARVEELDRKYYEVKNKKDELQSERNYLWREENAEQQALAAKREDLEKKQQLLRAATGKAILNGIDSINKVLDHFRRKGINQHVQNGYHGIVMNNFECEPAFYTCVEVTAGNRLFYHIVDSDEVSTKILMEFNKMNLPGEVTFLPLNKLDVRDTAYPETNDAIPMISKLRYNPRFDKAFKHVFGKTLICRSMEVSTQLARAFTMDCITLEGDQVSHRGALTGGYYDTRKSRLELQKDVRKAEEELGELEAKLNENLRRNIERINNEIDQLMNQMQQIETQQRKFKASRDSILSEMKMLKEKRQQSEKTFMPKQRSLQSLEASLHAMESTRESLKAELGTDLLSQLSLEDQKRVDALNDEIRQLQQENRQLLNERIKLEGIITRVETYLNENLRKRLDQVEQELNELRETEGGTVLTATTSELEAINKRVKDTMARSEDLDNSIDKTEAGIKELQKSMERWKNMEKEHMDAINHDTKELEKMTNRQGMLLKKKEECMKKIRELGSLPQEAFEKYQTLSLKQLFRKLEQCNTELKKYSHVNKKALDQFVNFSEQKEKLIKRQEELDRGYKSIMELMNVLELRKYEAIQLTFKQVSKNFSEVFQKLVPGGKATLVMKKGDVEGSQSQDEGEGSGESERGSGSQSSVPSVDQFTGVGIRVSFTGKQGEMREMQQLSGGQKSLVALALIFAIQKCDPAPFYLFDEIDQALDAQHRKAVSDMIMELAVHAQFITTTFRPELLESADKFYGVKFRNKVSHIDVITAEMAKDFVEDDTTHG
10 µM
  probe-labelled cysteine peptide fold change: 0.416
50 µM
  probe-labelled cysteine peptide fold change: 0.52

## RNF214_Q8ND24_696_FWAQTNTNDTCPFCPTLK (UniProt Q8ND24)
Sequence of UniProt Q8ND24 (Q8ND24 whole entry, looked up): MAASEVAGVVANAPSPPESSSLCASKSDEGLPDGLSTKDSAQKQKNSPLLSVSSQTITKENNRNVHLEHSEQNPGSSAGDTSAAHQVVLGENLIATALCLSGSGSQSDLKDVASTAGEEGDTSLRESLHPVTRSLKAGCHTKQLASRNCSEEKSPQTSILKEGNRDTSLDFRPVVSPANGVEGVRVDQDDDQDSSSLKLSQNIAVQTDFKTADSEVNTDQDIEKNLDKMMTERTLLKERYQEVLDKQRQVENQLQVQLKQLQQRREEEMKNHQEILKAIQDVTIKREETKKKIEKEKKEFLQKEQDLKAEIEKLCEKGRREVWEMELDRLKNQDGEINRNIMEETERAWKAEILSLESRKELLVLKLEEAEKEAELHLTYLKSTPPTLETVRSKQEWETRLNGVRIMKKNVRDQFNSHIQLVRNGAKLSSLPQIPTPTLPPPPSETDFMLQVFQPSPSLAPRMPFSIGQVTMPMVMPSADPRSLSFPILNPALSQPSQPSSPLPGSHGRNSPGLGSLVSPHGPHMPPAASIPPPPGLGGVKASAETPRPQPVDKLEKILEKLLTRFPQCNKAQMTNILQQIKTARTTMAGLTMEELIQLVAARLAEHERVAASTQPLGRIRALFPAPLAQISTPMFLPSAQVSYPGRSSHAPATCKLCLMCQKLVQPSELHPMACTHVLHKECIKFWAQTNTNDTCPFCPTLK
10 µM
  probe-labelled cysteine peptide fold change: 0.35
50 µM
  probe-labelled cysteine peptide fold change: 1.12

## SMYD3_Q9H7B4_261+263_DQYCFECDCFR (UniProt Q9H7B4)
10 µM
  probe-labelled cysteine peptide fold change: -0.0235
50 µM
  probe-labelled cysteine peptide fold change: -0.599

## RTN3_O95197-3_42_SCSSSCAVHDLIFWR (UniProt O95197)
10 µM
  probe-labelled cysteine peptide fold change: -2.02
50 µM
  probe-labelled cysteine peptide fold change: -1.97

## SNRNP200_O75643_1278_VVSDRWLSCETQLPVSFR (UniProt O75643)
10 µM
  probe-labelled cysteine peptide fold change: -0.0123
50 µM
  probe-labelled cysteine peptide fold change: -0.0331

## SMYD5_Q6GMV2_136_LAATEQYHQVLCPGPSQDDPLHPLNK (UniProt Q6GMV2)
10 µM
  probe-labelled cysteine peptide fold change: -0.0142
50 µM
  probe-labelled cysteine peptide fold change: -0.404
